# In PubChem BioAssay AID540332 (The Scripps Research Institute Molecular Screening Center, 2011):
# Unmarked numbers belong to inactive results. How the calls were made is not given here.
# System: Potassium Channel KATP
# Assay: selectivity profile across receptors and CYP450s – biochemical, Ricerca HitProfilingScreen, CYP450, set 2, selectivity assay for S1P4 agonist project, profiling panel (AID 540332)
# Conditions: at 30 µM; stronger effect = higher value
smiles,measurement,value
COCCN=C1S/C(=C\c2cc(C)n(-c3ccc(F)cc3F)c2C)C(=O)N1C,inhibition,-5%
